Structures can show the parent of a compound that is named as a salt. ± gives the standard deviation of the averaged measurements.
Test system: Listeria monocytogenes 10403S
Test: growth inhibition relative to ceftriaxone-alone control; higher = stronger potentiation of ceftriaxone growth inhibition
Details: 10 µM; ceftriaxone 1 ug/ml; 12 h
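Also: End-point A600 read in BHI broth at 37 °C with 2% DMSO, inhibition computed as (1 − OD with compound plus ceftriaxone ÷ OD with ceftriaxone only) × 100.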

In order of rising growth inhibition:
1. CCCS(=O)(=O)Nc1ccc(F)c(C(=O)c2c[nH]c3ncc(-c4ccc(Cl)cc4)cc23)c1F [Vemurafenib (PLX4032)]  -29.7 ± 26%
2. O=S(=O)(CCOCc1ccc(-c2ccc3ncnc(Nc4ccc(OCc5cccc(F)c5)c(Cl)c4)c3c2)o1)c1ccccc1  -11.6 ± 11%
3. CCS(=O)(=O)c1ccc(OC)c(Nc2ncc(-c3cccc(OC)c3)o2)c1  -9.19 ± 17%
4. COc1ccc(-c2nn3ncccc3c2-c2ccnc(Nc3ccc(Cl)c(C(F)(F)F)c3)n2)cc1  -8.69 ± 0.94%
5. Fc1ccc(-c2nn3ncccc3c2-c2ccnc(Nc3ccc4c(c3)OCCO4)n2)cc1  -7.99 ± 5.2%
6. COC(=O)Nc1nc2cc(Oc3cccc(NC(=O)Nc4cc(C(F)(F)F)ccc4F)c3)ccc2[nH]1  -5.06 ± 1.8%
7. CNC(=O)c1cc(-c2ccc(F)cc2)cc(-c2ccc(S(=O)(=O)N3CCCC3)cc2)c1N  -4.95 ± 15%
8. COC(=O)Nc1nc2ccc(Oc3ccc(NC(=O)Nc4cccc(Cl)c4)cc3)cc2[nH]1  -4.18 ± 4.6%
9. C/C(Nc1ccc(S(N)(=O)=O)cc1)=C1/C(=O)Nc2ccccc21  -3.55 ± 0.8%
10. CS(=O)(=O)CCNCc1ccc(-c2ccc3ncnc(Nc4ccc(OCc5ccccc5)cc4)c3c2)o1  -2.04 ± 4.2%
11. NS(=O)(=O)c1ccc(N/N=C2\C(=O)Nc3ccc(-c4cnco4)cc32)cc1  0.00978 ± 0.57%
12. CCn1c(-c2nonc2N)nc2cnc(Oc3cccc(NC(=O)c4ccc(OCCN5CCOCC5)cc4)c3)cc21  0.09 ± 1.7%
13. CN(C)c1ccc2c(c1)/C(=C/Nc1ccc(S(N)(=O)=O)cc1)C(=O)N2  1.99 ± 14%
14. Nc1nc(N)c2nc(-c3cccc(O)c3)cnc2n1  8.99 ± 4.4%
15. CN1CC[C@H](c2c(O)cc(O)c3c(=O)cc(-c4ccccc4Cl)oc23)[C@H](O)C1 [Flavopiridol HCl]  10.3 ± 6.8%
16. COc1ccc(S(=O)(=O)N(C(C)=O)c2ccccc2/C=C/c2cc[n+]([O-])cc2)cc1  13.3 ± 8.8%
17. CNC(=O)c1nn(C)c2c1C(C)(C)Cc1cnc(Nc3ccc(N4CCN(C)CC4)cc3)nc1-2  20.7 ± 8.5%
18. O=c1cc(N2CCOCC2)oc2c(-c3ccccc3)cccc12  27.4 ± 29%
19. N#C/C(=C\c1ccc(O)c(O)c1)C(=O)NCc1ccccc1  28.7 ± 25%
20. COc1cc2ncnc(Nc3cccc(Cl)c3)c2cc1OC [AG-1478 (Tyrphostin AG-1478)]  31.5 ± 11%
21. Cc1nc(Nc2ncc(C(=O)Nc3c(C)cccc3Cl)s2)cc(N2CCN(CCO)CC2)n1  32 ± 20%
22. O=C1NC(=O)/C(=C/c2ccc3c(c2)OC(F)(F)O3)S1  41.2 ± 7.3%
23. O=C(Nc1cc(C(F)(F)F)cc(C(F)(F)F)c1)c1cc(Cl)ccc1O  97.6 ± 0.39%
